The source made the active and inactive calls. Rule as the data show it: active = fold change mostly below about -2 (no sharp cut-off); inactive = mostly above about -1.8.
Experiment: TERT promoter activity modulators, primary screen, cell-based, luciferase reporter, human (AID 1259240)
Conditions: A2780 TERT promoter luciferase reporter, 16 h; at 20 µM, fold versus average of vehicle-only wells
For `O=C(Cc1ccc(NC2=NC3CS(=O)(=O)CC3S2)cc1)N1CCc2ccccc2C1` (centres undefined), the fold change was 1.1 (inactive). In the case of `CCOC(=O)Cn1c(=O)oc2cc(S(=O)(=O)NC3CCCC(C)C3C)ccc21` (centres undefined), the fold change is reported as 1.21 (inactive). In the case of `Cc1ccc(Nc2nc3ccccc3n3cnnc23)cc1`, the fold change is reported as 1.11 (inactive). For `CC(=O)c1ccc2c(c1)c1ccccc1n2C`, the fold change was -3.04 (active). For `COc1ccc(Nc2c(-c3c[nH]c4ccccc34)nc3cnccn23)cc1`, the fold change was -1.09 (inactive). For `Cc1ccc(-c2csc3ncnc(NCCC(=O)O)c23)cc1`, the fold change was 1.18 (inactive). For `O=C(Nc1cnn(Cc2ccc(F)cc2)c1)c1cc(C2CC2)on1`, the fold change was -1.17 (inactive). For `CN1CCc2nc3sc(C(=O)Nc4ccc(F)cc4)c(N)c3cc2C1`, the fold change was -1.42 (inactive). For `c1cnc2c(SCc3cn4ccccc4n3)cccc2c1`, the fold change was -1.15 (inactive). For `FC(F)(F)c1cccc2c1[nH]c1nc3ccccc3nc12`, the fold change was -1.1 (inactive). In the case of `CC(C)CNC(=O)CSc1nc(-c2cccs2)cc(C(F)(F)F)n1`, the fold change is reported as -2.24 (active). For `c1cncc(Cc2nnc(N3CCC4(CC3)OCCO4)c3ccccc23)c1`, the fold change was -1.13 (inactive). For `O=C(Cn1c(=O)c2ccccc2n(CC(=O)Nc2ccc(F)cc2F)c1=O)NCc1ccco1`, the fold change was -2.2 (active). With `CC(C)OCCCNC(=O)c1ccc(NC2=NC3CS(=O)(=O)CC3S2)cc1` (centres undefined) the fold change was 1.22 (inactive). With `O=C(CN1C(=O)COc2ccc(S(=O)(=O)N3CCOCC3)cc21)NCc1ccc2c(c1)OCO2` the fold change was 1.18 (inactive). In the case of `O=c1c2ccccc2nc(N2CCOCC2)n1Cc1ccccc1`, the fold change is reported as -1.33 (inactive). For `Cc1cccc(-c2c3c(=O)n(C)c(=O)n(C)c3c3c(C)nc4ccccc4n23)c1`, the fold change was 1.21 (inactive). In the case of `O=C(NC1(C(F)(F)F)NC(=O)N(Cc2ccco2)C1=O)c1ccncc1` (centres undefined), the fold change is reported as -2.35 (active). With `C=CCNC(=O)c1onc(C)c1Cl` the fold change was 1.22 (inactive). With `CCc1c(C)sc(NC(=O)c2cc(C)no2)c1C#N` the fold change was 1.32 (inactive). For `CCOC(=O)N1CCC(Nc2c(N3CCN(c4ccc(C(C)=O)cc4)CC3)c(=O)c2=O)CC1`, the fold change was -1.1 (inactive). For `O=C(CSc1nc(-c2cccs2)cc(C(F)(F)F)n1)NCc1cccnc1`, the fold change was -2.7 (active). In the case of `Cc1ccc(N2C(=O)c3n[nH]c(C)c3C2c2cccs2)cc1` (centres undefined), the fold change is reported as 1.21 (inactive). In the case of `Cn1c(SCc2nc(-c3ccccc3)no2)nnc1-c1ccco1`, the fold change is reported as -2.04 (active). For `COc1cc2[nH]c(C)cc(=O)c2cc1OC`, the fold change was 1.12 (inactive). In the case of `Cc1cccc2nc(COc3ccc(Cl)cc3)cn12`, the fold change is reported as -4.52 (active). In the case of `COc1cc(OC)c(-c2nc(-c3ccc(C)cc3)no2)cc1OC`, the fold change is reported as 1.55 (inactive). With `CCOC(=O)C1=C(CS(=O)(=O)c2ccc(F)c(C)c2)NC(=O)NC1c1ccccc1` (centres undefined) the fold change was 1.21 (inactive). With `O=C(CC1(CC2=NS(=O)(=O)c3ccccc3N2)CCCC1)NCc1ccccc1` the fold change was -1.27 (inactive). For `Cc1ccc2oc(-c3ccccc3C(=O)O)cc(=O)c2c1`, the fold change was 1.62 (inactive). With `O=C(Nc1nnc(N2CCCCC2)s1)Nc1ccccc1Cl` the fold change was -2.93 (active). In the case of `CN(C)S(=O)(=O)c1cccc(-c2cn3cccnc3n2)c1`, the fold change is reported as -2.07 (active). For `Cn1c(Cc2ccccc2)nn(CN2CCC3(CC2)OCCO3)c1=S`, the fold change was -1.07 (inactive). With `CCSc1nc2ccccc2n1S(=O)(=O)c1ccccc1` the fold change was -2.48 (active). With `CC(C)SC1=NSC2=NC(=O)/C(=C\c3ccco3)C(=N)N21` the fold change was 1.5 (inactive). For `CCNc1nc(NCC)nc(C(=O)OCCO)n1`, the fold change was 1.24 (inactive). For `CC(C)NC(=O)Cn1ncc2c3ccccc3n(C)c2c1=O`, the fold change was 1.04 (inactive). For `Cc1cc(NC(=O)CSc2nnc(Cc3cc(=O)[nH]c(=O)[nH]3)n2-c2ccc(Cl)cc2)no1`, the fold change was -1.22 (inactive). With `CC(C)Cc1nnc(NC(=O)CSc2ncn[nH]2)s1` the fold change was -1.25 (inactive).

— PubChem BioAssay AID1259240 (Keith Lab, Institute of Cancer Science, University of …, 2017)
